# Measurements taken from PubChem BioAssay (NCI).
# About 79,000 compounds went through this panel and 15% of them were active in at least one assay; those are over-represented in the sample as a whole. Unmarked numbers belong to inactive results. The source made the active and inactive calls. Rule as the data show it: active = growth inhibition above about 70%; inactive = the rest.
# Key:
# [1] = NCI Yeast Anticancer Drug Screen. Data for the sgs1 mgt1 strain (AID 161);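 also: 0% = growth of cultures given vehicle only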; details: S. cerevisiae sgs1 mgt1 strain, stronger effect = higher value
# How it was run: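 This yeast growth screen uses a strain with defined DNA-repair lesions; compound-treated growth is compared with vehicle-treated growth.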
# [2] = NCI Yeast Anticancer Drug Screen. Data for the CLN2oe strain (AID 163);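 also: 0% = growth of vehicle-only control cultures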; details: S. cerevisiae CLN2oe strain, stronger effect = higher value
# How it was run: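 Values reflect how much compound exposure reduced yeast growth, referenced to vehicle-exposed cells. Assay organism is a strain with a defined genetic change affecting cell-cycle control.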
# [3] = NCI Yeast Anticancer Drug Screen. Data for the cln2 rad14 strain (AID 165);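 also: 0% = growth equal to vehicle treated cultures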; details: S. cerevisiae cln2 rad14 strain, stronger effect = higher value
# How it was run: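 Relative to vehicle controls, growth inhibition of compound-treated cln2 rad14 yeast was recorded.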
# [4] = NCI Yeast Anticancer Drug Screen. Data for the bub3 strain (AID 167); details: S. cerevisiae bub3 mutant strain, stronger effect = higher value
# How it was run: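 Screening used yeast with an engineered genetic alteration affecting cell cycle control. Compound-exposed cultures were compared with vehicle cultures, and reduced growth was taken as inhibition.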
# [5] = NCI Yeast Anticancer Drug Screen. Data for the wt2 strain (AID 169);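 also: 0% = growth of vehicle-treated yeast cultures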; details: S. cerevisiae wt2 strain growth inhibition, stronger effect = higher value
# How it was run: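 Values express reduction in yeast growth under compound treatment, referenced to vehicle-treated cells.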
# [6] = NCI Yeast Anticancer Drug Screen. Data for the mlh1 strain (AID 171);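 also: 0% = growth of vehicle-treated control cultures of the same strain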; details: S. cerevisiae mlh1 strain growth inhibition, stronger effect = higher value
# How it was run: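 Steps: expose the defined-mutant yeast strain to compound; expose a parallel culture to vehicle; measure growth; express compound effect as inhibition relative to the vehicle culture.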
# [7] = NCI Yeast Anticancer Drug Screen. Data for the sgs1 strain (AID 173);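 also: 0% = growth of vehicle-only control cultures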; details: S. cerevisiae sgs1 mutant, stronger effect = higher value
# How it was run: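 Treat defined-mutant yeast with compound; measure growth; calculate inhibition relative to vehicle-treated cells.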
# [8] = NCI Yeast Anticancer Drug Screen. Data for the mlh1 rad18 strain (AID 175); details: S. cerevisiae mlh1 rad18 strain growth inhibition, stronger effect = higher value
# How it was run: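 Test agents were incubated with a yeast strain of defined genotype (DNA damage repair defect). Inhibition of growth was derived by comparison with vehicle-exposed cultures.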
# [9] = NCI Yeast Anticancer Drug Screen. Data for the rad18 strain (AID 177); details: S. cerevisiae rad18 mutant growth inhibition, stronger effect = higher value
# How it was run: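 A genetically defined yeast mutant impaired in DNA damage repair was treated with test compounds, then its growth was measured against cultures receiving vehicle alone.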
# [10] = at 5.0 µM (retest, dose inferred, filed as 0.5)
# [11] = at 50.0 µM (retest, dose inferred, filed as 5.0)
compound,measurement,setting,value
CCC(/C=C/c1ccccc1)=N\Nc1ccc(Cl)cc1,growth inhibition,[1]; [10],2%
same,growth inhibition,[1]; [11],81% (active)
same,growth inhibition,[1]; at 50.0 µM,86.5% (active)
same,growth inhibition,[2]; at 1.2 µM,-1%
same,growth inhibition,[2]; at 3.7 µM,1%
same,growth inhibition,[2]; at 11.0 µM,8%
same,growth inhibition,[2]; at 33.0 µM,8%
same,growth inhibition,[2]; at 100.0 µM,48%
same,growth inhibition,[3]; [10],5%
same,growth inhibition,[3]; [11],38%
same,growth inhibition,[3]; at 50.0 µM,89.5% (active)
same,growth inhibition,[4]; at 1.2 µM,-2%
same,growth inhibition,[4]; at 3.7 µM,2%
same,growth inhibition,[4]; [10],3%
same,growth inhibition,[4]; at 11.0 µM,5%
same,growth inhibition,[4]; at 33.0 µM,32%
same,growth inhibition,[4]; [11],86% (active)
same,growth inhibition,[4]; at 50.0 µM,97.8% (active)
same,growth inhibition,[4]; at 100.0 µM,51%
same,growth inhibition,[5]; at 1.2 µM,-4%
same,growth inhibition,[5]; at 3.7 µM,-9%
same,growth inhibition,[5]; at 11.0 µM,-4%
same,growth inhibition,[5]; at 33.0 µM,80% (active)
same,growth inhibition,[5]; at 100.0 µM,94% (active)
same,growth inhibition,[6]; at 1.2 µM,-2%
same,growth inhibition,[6]; at 3.7 µM,4%
same,growth inhibition,[6]; at 11.0 µM,4%
same,growth inhibition,[6]; at 33.0 µM,2%
same,growth inhibition,[6]; at 100.0 µM,52%
same,growth inhibition,[7]; at 1.2 µM,-3%
same,growth inhibition,[7]; at 3.7 µM,-4%
same,growth inhibition,[7]; at 11.0 µM,-1%
same,growth inhibition,[7]; at 33.0 µM,77% (active)
same,growth inhibition,[7]; at 100.0 µM,95% (active)
same,growth inhibition,[8]; [10],7%
same,growth inhibition,[8]; [11],91% (active)
same,growth inhibition,[8]; at 50.0 µM,96% (active)
same,growth inhibition,[9]; at 1.2 µM,-3%
same,growth inhibition,[9]; at 3.7 µM,1%
same,growth inhibition,[9]; at 11.0 µM,3%
same,growth inhibition,[9]; at 33.0 µM,79% (active)
same,growth inhibition,[9]; at 100.0 µM,95% (active)
